# Results from PubChem BioAssay (NCATS).
# Results filed as inconclusive are left out. Entries that show only a call come without a potency. Active and inactive are the calls of the source. Calls come from the whole dose curve; as a rule, active = well fitted curve in the direction sought with a large enough effect; inconclusive = small, poorly fitted or top-dose-only effect, or another doubt; inactive = no such curve, though single readings can be large; an effect the other way counts as inactive or inconclusive.
# Legend:
# [1] = biological target: Metallo-beta-lactamase type 2 (Klebsiella pneumoniae) (UniProt C7C422); experiment: qHTS to identify inhibitors of the New Delhi Metallo-beta-lactamase (NDM): assay validation screen against the NCATS LOPAC Collection (AID 1794843); details: NDM-1 enzyme, nitrocefin hydrolysis, absorbance 485 nm; series mostly up to 38.4 µM
# Method in brief: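 Absorbance at 485 nm from nitrocefin turnover (50 uM solution added), read at plateau, gives the read-out. Compounds in DMSO were incubated first with 2 nM final NDM-1 in pH 7.0 HEPES buffer containing 1 uM ZnSO4 and 0.01% Tween20.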
# [2] = biological target: Glutathione peroxidase 1 (Homo sapiens) (UniProt P07203); experiment: Primary qHTS Assay for Inhibitors of Recombinant Selenoprotein Glutathione Peroxidase 1 (GPX1) (AID 1845191); details: recombinant GPX1, GR-coupled NADPH fluorescence, 15 min; series mostly up to 48.8 µM; note: nearly all actives have a fitted effect of over 65% in size
# Method in brief: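 Recombinant GPX1 (10 nM final) was preincubated with compound for 30 min at room temperature, then reacted with 1 mM GSH, 0.5 mM CHP, 0.5 mM NADPH and 100 nM glutathione reductase; NADPH fluorescence (340/450 nm) was read at 0 and 15 min.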
# [3] = biological target: Phospholipid hydroperoxide glutathione peroxidase GPX4 (Homo sapiens) (UniProt P36969); experiment: Primary qHTS Assay for Inhibitors of Recombinant Selenoprotein Glutathione Peroxidase 4 (GPX4) (AID 1845192); details: recombinant GPX4, GR-coupled NADPH fluorescence, 15 min; series mostly up to 50 µM; note: nearly all actives have a fitted effect of over 65% in size
# Method in brief: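 GR-coupled readout: 100 nM GR, 1 mM GSH, 0.5 mM NADPH; NADPH fluorescence (ex 340/em 450 nm) read at t=0 and after 15 min RT. GPX4 200 nM, preincubated 30 min with compound; substrate 0.5 mM CHP.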
# [4] = HepG2 viability counterscreen (readout 2: ATP content) against the NCATS DSHEA and TCM libraries (AID 1794840); details: ATP content luminescence; series mostly up to 27.3 µM;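 note: HepG2 cells exposed to substances for about 24 h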
# Method in brief: (§1)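 Cytotoxicity was assessed in HepG2 cells plated at 1,000 cells/well and exposed for about 24 hours to a concentration series. Protease activity and ATP content were measured sequentially in each well.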
# [5] = HepG2 viability counterscreen (readout 1: protease activity) against the NCATS DSHEA and TCM libraries (AID 1794841); details: qHTS concentration series; series mostly up to 27.3 µM;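 note: cells exposed to compounds for about 24 h before the protease read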
# Method in brief: as §1
# Chain of Metallo-beta-lactamase type 2 (Klebsiella pneumoniae) (C7C422 whole entry, looked up): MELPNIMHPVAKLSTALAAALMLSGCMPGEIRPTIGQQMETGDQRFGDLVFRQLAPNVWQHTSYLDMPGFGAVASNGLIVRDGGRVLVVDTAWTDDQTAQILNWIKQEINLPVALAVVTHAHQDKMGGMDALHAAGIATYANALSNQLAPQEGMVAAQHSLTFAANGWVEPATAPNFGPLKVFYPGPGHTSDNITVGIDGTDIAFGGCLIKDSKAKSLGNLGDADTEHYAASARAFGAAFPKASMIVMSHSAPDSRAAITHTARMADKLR
# Chain of Glutathione peroxidase 1 (Homo sapiens) (P07203 whole entry, looked up): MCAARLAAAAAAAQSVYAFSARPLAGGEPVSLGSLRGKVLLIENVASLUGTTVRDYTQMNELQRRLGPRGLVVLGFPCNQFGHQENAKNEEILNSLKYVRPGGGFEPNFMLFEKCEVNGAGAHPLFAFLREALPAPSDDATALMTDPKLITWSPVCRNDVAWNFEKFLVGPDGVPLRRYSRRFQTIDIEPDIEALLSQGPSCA
# Chain of Phospholipid hydroperoxide glutathione peroxidase GPX4 (Homo sapiens) (P36969 whole entry, looked up): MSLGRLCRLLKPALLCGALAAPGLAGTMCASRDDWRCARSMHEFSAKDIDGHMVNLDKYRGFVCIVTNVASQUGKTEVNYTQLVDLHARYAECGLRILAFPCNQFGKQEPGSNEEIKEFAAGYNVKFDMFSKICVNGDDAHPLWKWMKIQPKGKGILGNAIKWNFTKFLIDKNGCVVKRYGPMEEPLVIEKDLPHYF
Structure (SMILES),Potency [1],Potency [2],Potency [3],outcome [4],outcome [5]
CC(C)(C)c1o[nH]c(=O)c1CC(N)C(=O)O (stereo not given),inactive,inactive,,,
C[C@H](Cc1ccc2c(c1)OC(C(=O)O)(C(=O)O)O2)NC[C@H](O)c1cccc(Cl)c1,inactive,inactive,,,
Clc1ccc(N2CC3CCC(C2)N3)nn1,inactive,inactive,,,
C[N+](C)(C)CC#CCN1CCCC1=O,inactive,inactive,inactive,,
C[N+]1(C)CCN(c2ccccc2)CC1,inactive,inactive,,,
CN(C(=O)Cc1ccc(Cl)c(Cl)c1)C(CN1CCCC1)c1cccc(OCC(=O)O)c1 (stereo not given),inactive,inactive,inactive,,
O=Cc1ccco1,,,,inactive,inactive
CCS(=O)(=O)Nc1cccc(C(=C2CCCCC2)c2cnc[nH]2)c1,inactive,inactive,inactive,,
C=CCN1C[C@@H](C)N([C@H](c2ccc(C(=O)N(CC)CC)cc2)c2cccc(OC)c2)C[C@@H]1C,inactive,inactive,,,
CCCN(CCC)[C@@H]1CCc2cccc(O)c2C1,inactive,inactive,,,
Oc1ccc2c3c1O[C@H]1c4[nH]c5ccccc5c4C[C@@]4(O)C(C2)N(CC2CC2)CCC314 (stereo not given in full),inactive,inactive,,,
NCCCP(=O)(O)O,inactive,inactive,inactive,,
CP(=O)(O)C1=CCNCC1,inactive,inactive,inactive,,
C[N+](C)(C)CC#CCOC(=O)Nc1cccc(Cl)c1,inactive,inactive,,,
COc1ccc2[nH]cc(CCN)c2c1,inactive,inactive,inactive,,
CN1CC[C@@]2(C)c3cc(OC(=O)Nc4ccccc4)ccc3N(C)[C@@H]12,inactive,inactive,inactive,,
CCCN(CCC)C1Cc2cc(OC)c(OC)cc2C1,inactive,inactive,inactive,,
CC(C)NP(=O)(NC(C)C)OP(=O)(NC(C)C)NC(C)C,inactive,inactive,inactive,,
CC(C)(O)[C@@H]1C2OC(=O)[C@@H]1[C@]1(O)C[C@H]3O[C@]34C(=O)O[C@H]2[C@]14C (tested in a mixture with another compound),inactive,inactive,inactive,,
C[N+]1(C)CCc2cc3c(cc2[C@H]1[C@@H]1OC(=O)c2c1ccc1c2OCO1)OCO3,inactive,inactive,inactive,,
COc1ccc2c(c1)C13CCCCC1C(C2)N(C)CC3 (stereo not given),inactive,inactive,inactive,,
NC(=O)COc1c(F)cc(SCCNS(=O)(=O)c2ccccc2)cc1F,inactive,inactive,inactive,,
COC(=O)N1CCN(C(=O)Cc2ccc(Cl)c(Cl)c2)C(CN2CCCC2)C1 (stereo not given),inactive,inactive,inactive,,
C[N+]1(C)C2CCC1CC(OC(=O)c1c[nH]c3ccccc13)C2 (stereo not given),inactive,inactive,inactive,,
CCCN(CCC)C1CCc2cccc(O)c2C1 (stereo not given),inactive,inactive,inactive,,
N[C@@]1(C(=O)O)CC[C@@H](C(=O)O)C1,inactive,inactive,inactive,,
O=C1/C(=C/c2ccccc2)C[C@@]2(O)[C@H]3Cc4ccc(O)c5c4[C@@]2(CCN3CC2CC2)[C@H]1O5,inactive,inactive,inactive,,
O=c1ccc2[nH]cc(C3=CCNCC3)c2[nH]1,inactive,inactive,inactive,,

Structure (SMILES),Potency [1],Potency [2],Potency [3],outcome [4],outcome [5]
C#CCN[C@H](C)Cc1ccccc1,inactive,inactive,inactive,,
NCCc1c[nH]c2ccc(C(N)=O)cc12,inactive,inactive,inactive,,
CN1CCc2cccc(Cl)c2CC1,inactive,inactive,inactive,,
O=C1C=CC(=O)C=C1,inactive,inactive,inactive,,
NC(=O)c1ccc(OCC(O)CN2CC=C(c3ccc(F)cc3)CC2)cc1 (stereo not given),inactive,inactive,inactive,,
CC(=O)c1c(O)c(C)c(O)c(Cc2c(O)c3c(c(C(=O)/C=C/c4ccccc4)c2O)OC(C)(C)C=C3)c1O,inactive,inactive,inactive,,
O=S1(=O)N(CCN2CC=C(c3c[nH]c4cc(F)ccc34)CC2)c2cccc3c2N1CCC3,inactive,inactive,inactive,,
Nc1ccc(CCN2CCN(c3cccc(C(F)(F)F)c3)CC2)cc1,inactive,inactive,inactive,,
Clc1cc(I)cc(Cl)c1NC1=NCCN1,inactive,inactive,inactive,,
COc1ccc(CNC(=O)/C=C/c2ccc3[nH]cc(CCN(C)C)c3c2)cc1,inactive,inactive,inactive,,
C[C@H](N)CN1CCc2ccc(Br)cc21,inactive,inactive,inactive,,
CC(C)(C)OC(=O)NC1[C@H]2CNC[C@@H]12 (stereo not given in full),inactive,inactive,inactive,,
CCOC(=O)c1ncn2c1[C@@H]1CCCN1C(=O)c1cc(OC)ccc1-2,inactive,inactive,inactive,,
CCNC(=O)[C@H]1O[C@@H](n2cnc3c(N)ncnc32)[C@H](O)[C@@H]1O,inactive,inactive,inactive,,
NC(C(=O)O)c1cc(=O)[nH]o1 (stereo not given),inactive,inactive,inactive,,
CC(N)Cc1c[nH]c2ccc(O)cc12 (stereo not given),inactive,inactive,inactive,,
COc1ccc(OC)c(C(O)C(C)N)c1 (stereo not given),inactive,inactive,inactive,,
CC(N)Cc1c[nH]c2ccc(OCc3cccs3)cc12 (stereo not given),inactive,inactive,inactive,,
CO[C@H]1CC=C2CCN3CCC4=C(CC(=O)OC4)[C@]23C1,inactive,inactive,inactive,,
Cc1cc([C@@H]2CCCN2C)on1,inactive,inactive,inactive,,
CCN1C[C@@]2(COC)C3[C@@H](OC)C4[C@@H]1C3([C@@H]1C[C@]3(O)[C@H](OC(=O)c5ccccc5)[C@@H]1[C@]4(OC(C)=O)[C@@H](O)[C@@H]3OC)[C@H](OC)C[C@H]2O,inactive,inactive,inactive,,
OCc1cnc[nH]1,inactive,inactive,inactive,,
NCC(CP(=O)(O)O)c1ccc(Cl)cc1 (stereo not given),inactive,inactive,inactive,,
CN1CCC(c2c[nH]c3ccc(O)cc23)CC1,inactive,inactive,inactive,,
NNC(=O)c1ccc(O)cc1,inactive,inactive,inactive,,
O=[N+]([O-])/C=C/c1ccc2c(c1)OCO2,inactive,inactive,inactive,,
C/C(=C\c1csc(C)n1)[C@@H]1C[C@@H]2O[C@]2(C)CCC[C@H](C)[C@H](O)[C@@H](C)C(=O)C(C)(C)[C@@H](O)CC(=O)O1,,inactive,inactive,,
